Experimental data taken from PubChem BioAssay.
Calls of active or inactive are those of the source.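 Rule for the calls, unless noted: active = a full or partial loss of lipid-probe fluorescence in the fish gall bladder, intestine or both, judged by eye; inactive = no fluorescence loss, or compound toxic to the fish.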

Assays:
[1] = inhibitors of TNFa-induced NFkB p65 translocation, primary screen, imaging, HUVEC, MLSMR starter and 10KST1 sets (AID 438;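 active = inhibition above 20% together with a positive visual image hit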;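 note: compound added about 3h40 before a 20 min TNFalpha stimulation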;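 for inhibition: signal is the nuclear over cytoplasmic p65 intensity ratio per well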); conditions: HUVEC TNFa-induced p65 nuclear translocation; cell count: measured here: nuclei count (cytotoxicity indicator), at 2.08 µM; inhibition: at 2 µM, stronger effect = higher value, 0% TNFa-plus-vehicle, 100% no-TNFa wells
[2] = inhibitors of mutant huntingtin aggregation, primary screen, imaging, exon1htt(103Q)mCFP cells, high-content imaging (AID 483;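 active = visual image review flags a hit and inhibition of aggregation exceeds 20%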;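 note: compound exposure lasted 3 days before fixation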;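 for nuclei count: percent of the per-plate median nuclei count of sample wells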); conditions: exon1htt(103Q)mCFP cell line, aggregate imaging, at 2 µM; inhibition of aggregation: stronger effect = higher value; nuclei count: measured here: cell count, toxicity
[3] = inhibitors of E-selectin induction by TNFa, primary screen, imaging, HUVEC, immunofluorescence, MLSMR starter and 10KST1 sets (AID 487;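 active = visually confirmed hit in the image check and inhibition above 20%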;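 for inhibition: signal is fraction of cell area covered by stained E-selectin grains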;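 for nuclei count: 100% = median nuclei count of all wells on the same plate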); conditions: HUVEC TNFalpha-induced E-selectin immunofluorescence imaging, at 2 µM; inhibition: stronger effect = higher value; nuclei count: measured here: cell number, toxicity
[4] = DUSP6 inhibitors restoring Erk phosphorylation by chemical complementation, primary imaging in DUSP6-transfected HeLa (AID 609;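 active = compounds giving at least 50% inhibition in the cell-based MKP-3 phosphatase rescue imaging test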;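 for inhibition: phospho-Erk level distribution per well compared with pooled transfected vehicle control wells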); conditions: HeLa MKP-3 transfected, phospho-Erk imaging KS statistic, at 10 µM, cells stimulated with TPA for 15 min
[5] = molecular target: Dual specificity protein phosphatase 6 (Homo sapiens) (UniProt Q16828); experiment: as above; conditions: HeLa MKP-3 transfected, phospho-Erk imaging KS statistic; at 10 µM; stronger effect = higher value; cells stimulated with TPA for 15 min
Sequence of Dual specificity protein phosphatase 6 (Homo sapiens) (Q16828 whole entry, looked up): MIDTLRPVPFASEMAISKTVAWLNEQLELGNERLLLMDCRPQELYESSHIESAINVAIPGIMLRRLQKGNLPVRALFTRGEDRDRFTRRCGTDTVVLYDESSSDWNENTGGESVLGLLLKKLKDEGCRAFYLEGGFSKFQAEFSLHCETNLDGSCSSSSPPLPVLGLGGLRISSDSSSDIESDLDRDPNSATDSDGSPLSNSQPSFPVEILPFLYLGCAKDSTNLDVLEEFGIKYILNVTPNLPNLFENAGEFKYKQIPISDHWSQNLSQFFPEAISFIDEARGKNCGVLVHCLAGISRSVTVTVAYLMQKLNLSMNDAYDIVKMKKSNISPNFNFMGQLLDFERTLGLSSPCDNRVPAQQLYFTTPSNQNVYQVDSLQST

[6] = molecular target: Voltage-gated potassium channel subunit beta-2 (Rattus norvegicus) (UniProt P62483); experiment: KvBeta enzyme negative modulators, primary screen, biochemical, NADPH fluorescence (AID 622;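 active = fluorescence slope higher than the sample average by over 3 SD, cut at about -0.22 in these data, passing the limit was not always enough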;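 note: slope of raw intensity against log time taken from 70 to 1610 s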); conditions: recombinant KvBeta, 4-cyanobenzaldehyde reduction, at 10 µM, stronger effect = higher value
Sequence of Voltage-gated potassium channel subunit beta-2 (Rattus norvegicus) (P62483 whole entry, looked up): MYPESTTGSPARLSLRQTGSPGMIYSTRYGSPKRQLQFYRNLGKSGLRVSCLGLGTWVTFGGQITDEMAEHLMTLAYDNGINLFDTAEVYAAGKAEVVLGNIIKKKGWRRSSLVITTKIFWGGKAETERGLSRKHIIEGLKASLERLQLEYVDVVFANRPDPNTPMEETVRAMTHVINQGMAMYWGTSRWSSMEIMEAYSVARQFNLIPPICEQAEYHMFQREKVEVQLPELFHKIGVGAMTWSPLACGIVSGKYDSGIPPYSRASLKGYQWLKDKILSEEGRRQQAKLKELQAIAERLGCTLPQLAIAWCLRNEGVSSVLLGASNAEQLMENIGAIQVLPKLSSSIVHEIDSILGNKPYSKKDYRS

[7] = molecular target: Voltage-gated potassium channel subunit beta-2 (Rattus norvegicus) (UniProt P62483); experiment: KvBeta positive modulators, primary screen, biochemical, NADPH fluorescence (AID 623;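 active = NADPH fluorescence slope more negative than the mean of all samples by about 3 SD, 99.7% confidence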;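 note: fluorescence intensity change per second fitted from 20 to 320 s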); conditions: Recombinant KvBeta, NADPH fluorescence decrease slope, 10 min; at 10 µM; stronger effect = lower value
[8] = molecular target: Alpha-2C adrenergic receptor (Homo sapiens) (UniProt P18825); experiment: modulators of alpha2C/GIRK thallium flux, primary screen, cell-based, HEK293 alpha2C/GIRK1/2 (AID 624;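 active = fluorescence slope after compound addition differing from the mean of all screened samples at 99.7% confidence, in either direction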;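 note: slope of fluorescence ratio to pre-addition baseline per second over 15 to 24 s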); conditions: thallium flux BTC fluorescence, at 10 µM, actives lie on both sides
Sequence of Alpha-2C adrenergic receptor (Homo sapiens) (P18825 whole entry, looked up): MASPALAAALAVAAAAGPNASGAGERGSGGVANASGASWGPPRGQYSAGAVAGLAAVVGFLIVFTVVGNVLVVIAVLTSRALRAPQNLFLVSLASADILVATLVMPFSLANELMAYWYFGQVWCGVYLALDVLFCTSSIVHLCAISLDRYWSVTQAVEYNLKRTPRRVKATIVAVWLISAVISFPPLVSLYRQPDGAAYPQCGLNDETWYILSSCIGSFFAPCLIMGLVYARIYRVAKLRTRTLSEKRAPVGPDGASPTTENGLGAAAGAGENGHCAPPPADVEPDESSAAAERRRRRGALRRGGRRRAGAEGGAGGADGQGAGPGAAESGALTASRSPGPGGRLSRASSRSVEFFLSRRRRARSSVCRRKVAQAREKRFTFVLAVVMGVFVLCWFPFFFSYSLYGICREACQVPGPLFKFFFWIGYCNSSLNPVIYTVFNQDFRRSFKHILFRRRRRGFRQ

[9] = molecular target: Muscarinic acetylcholine receptor M4 (Homo sapiens) (UniProt P08173); experiment: compounds altering M4/GIRK thallium flux, either direction, primary screen, M4 allosteric agonist project, cell-based, HEK293 M4/GIRK, BTC-AM (AID 625;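 active = fluorescence slope after compound addition differing from the mean of all tested samples at 99.7% confidence, mostly higher but some lower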;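 note: thallium influx through GIRK channels coupled to M4 in HEK293 cells with BTC-AM dye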); conditions: at 10 µM, actives lie on both sides
Sequence of Muscarinic acetylcholine receptor M4 (Homo sapiens) (P08173 whole entry, looked up): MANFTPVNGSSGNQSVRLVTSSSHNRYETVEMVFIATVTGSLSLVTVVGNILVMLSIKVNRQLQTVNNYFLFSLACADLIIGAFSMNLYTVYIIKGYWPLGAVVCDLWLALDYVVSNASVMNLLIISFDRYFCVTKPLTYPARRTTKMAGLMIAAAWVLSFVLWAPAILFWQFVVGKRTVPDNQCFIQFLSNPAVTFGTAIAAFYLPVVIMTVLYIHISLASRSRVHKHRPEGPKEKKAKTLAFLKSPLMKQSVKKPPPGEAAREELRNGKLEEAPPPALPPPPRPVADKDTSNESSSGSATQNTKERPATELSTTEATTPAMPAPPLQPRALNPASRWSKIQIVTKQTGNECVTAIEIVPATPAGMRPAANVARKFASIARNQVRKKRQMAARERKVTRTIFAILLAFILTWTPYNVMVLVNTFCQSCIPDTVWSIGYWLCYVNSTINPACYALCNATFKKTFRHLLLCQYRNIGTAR

[10] = inhibitors of larval lipid processing in zebrafish, primary screen, whole organism, PED6 fluorescence, gall bladder and intestine (AID 686); conditions: Zebrafish larvae PED6 lipid processing, fluorescence scoring; screened at 20 µM (by protocol);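 note: larvae 5 to 7 days old with five fish per well; signal comes from phospholipase A2 cleavage of quenched PED6 carried via bile; overnight exposure to compound and PED6 before scoring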
[11] = inhibitors of Chlamydomonas gravitaxis, primary screen, whole organism, Chlamydomonas reinhardtii, WT vs cilia-less mutant, absorbance, 96-well (AID 463189;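 active = inhibition at or above 50% relative to wild type and mutant plate controls; inactive = inhibition below 50%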;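 note: 0% = wild type cc124 cells in DMSO and 100% = ciliumless bld1 mutant cells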); conditions: OD600 absorbance, 2 days, at 10 µM, stronger effect = higher value
[12] = inhibitors of Sendai virus-induced IRF3 signaling, primary screen, TLR/RLR signaling modifier project, cell-based, Sendai virus stimulus, luciferase, 10K MLSCN set (AID 602276;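 active = inhibition at or above 50% at 10 µM; inactive = inhibition below 50%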;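 note: firefly luciferase from ISG56 promoter only with Renilla not read in this screen; 0% = Sendai virus plus DMSO and 100% = medium plus DMSO without virus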); conditions: HEK293 RL24 IRF3 luciferase reporter, at 10 µM, stronger effect = higher value
[13] = inhibitors of poly I:C-induced TLR3 signaling, primary screen, cell-based, poly I:C stimulus, luciferase, 10K MLSCN set (AID 602277;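 active = inhibition of the reporter signal at or above 50%; inactive = inhibition below 50%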); conditions: HEK293-TLR3 RL24 IRF3 luciferase reporter, at 10 µM, stronger effect = higher value
[14] = measured here: cell density z-score
[15] = measured here: nuclear c-Myc green intensity z-score
[16] = measured here: nuclear pErk red intensity z-score, stronger effect = higher value

Structure (SMILES)	cell count [1]	inhibition [1]	inhibition of aggregation [2]	nuclei count [2]	inhibition [3]	nuclei count [3]	z-score [4, 14]	z-score [4, 15]	z-score [4, 16]	inhibition [5]	fluorescence slope [6]	NADPH fluorescence slope [7]	slope [8]	fluorescence slope [9]	outcome [10]	inhibition [11]	inhibition [12]	inhibition [13]
CCOC(=O)c1[nH]c2ccc(OC)cc2c1NC(=O)CCN1CCC(C)CC1	568	-0.3% (inactive)	6.8% (inactive)	110%	-54.8% (inactive)	115%	0.39	-0.288	-0.933	-8.59% (inactive)	-0.339 (inactive)	-3.9e-05 (inactive)	0.00576 (inactive)	0.00353 (inactive)	inactive	29.3% (inactive)	-0.0655% (inactive)	13.6% (inactive)
Cc1cc(/C=N\O)c(C)n1-c1ccncc1	547	-1.1% (inactive)	7.2% (inactive)	92.6%	-50.3% (inactive)	120%	-0.413	0.337	0.578	9.82% (inactive)	-0.47 (inactive)	-0.000127 (inactive)	0.00523 (inactive)	0.00493 (inactive)	inactive	19.4% (inactive)	20.1% (inactive)	25.1% (inactive)
CN1C(=O)c2c(sc3c2CCCC3)NC1c1ccccc1O (centres undefined)	432	-5.1% (inactive)	-1.6% (inactive)	97.6%	-128% (inactive)	136%	1.59	-1.82	0.821	-2.59% (inactive)	-0.47 (inactive)	-0.000117 (inactive)	0.00476 (inactive)	0.00402 (inactive)	inactive	15.4% (inactive)	-8.68% (inactive)	-24.4% (inactive)
CC1(C)Cc2c(c(-c3ccccc3)nc(N3CCCC3)c2C(N)=O)CO1	496	-6% (inactive)	15.7% (inactive)	102%	-130% (inactive)	142%	-1.1	1.34	-0.38	-6.59% (inactive)	-0.473 (inactive)	-0.000128 (inactive)	0.0059 (inactive)	0.00451 (inactive)	inactive; toxic	-0.193% (inactive)	16.5% (inactive)	21.4% (inactive)
COc1ccc(/C(O)=C2\C(=O)C(=O)N(c3cc(C)on3)C2c2ccccc2OC)cc1 (centres undefined)	515	-2.7% (inactive)	-8.1% (inactive)	103%	-21.7% (inactive)	101%	1.8	0.145	-0.473	19.4% (inactive)	-0.469 (inactive)	-6.5e-05 (inactive)	0.00564 (inactive)	0.0068 (inactive)	inactive	-3.34% (inactive)	8.52% (inactive)	-5.11% (inactive)
O=C(CCN1C(=O)c2ccccc2C1=O)OCN1C(=O)c2ccccc2C1=O	490	2.7% (inactive)	10% (inactive)	95.1%	-112% (inactive)	151%	0.766	-1.53	-0.92	29.7% (inactive)	-0.336 (inactive)	4.5e-07 (inactive)	0.00721 (inactive)	0.00607 (inactive)	inactive	1.44% (inactive)	-10.1% (inactive)	-11.6% (inactive)
COc1ccccc1C1(CC(=O)N2CCOCC2)CCOC(C(C)C)C1 (centres undefined)	506	-6.5% (inactive)	-10.9% (inactive)	102%	3.2% (inactive)	131%	0.755	0.316	1.01	5.95% (inactive)	-0.414 (inactive)	-4.7e-05 (inactive)	0.00593 (inactive)	0.00519 (inactive)	inactive	12.8% (inactive)	-1.02% (inactive)	-0.559% (inactive)
CCCCOc1ccc(C(=O)Nc2ccc(N3CCN(C(C)=O)CC3)cc2)cc1	490	-7.3% (inactive)	0.5% (inactive)	104%	-28.4% (inactive)	141%	1.4	-2.16	0.274	5.95% (inactive)	-0.265 (inactive)	1.1e-05 (inactive)	0.00636 (inactive)	0.00551 (inactive)	inactive	3.64% (inactive)	6.98% (inactive)	2.99% (inactive)
COc1ccc(-c2onc(C)c2-c2ccccc2)c(O)c1	477	0.4% (inactive)	-9.9% (inactive)	101%	-110% (inactive)	112%	-0.0693	-0.0566	-1.27	1.98% (inactive)	-0.441 (inactive)	-4.2e-06 (inactive)	0.00908 (inactive)	0.00531 (inactive)	inactive	-11.4% (inactive)	8.8% (inactive)	32.3% (inactive)
CCN(CC)c1ccc(-c2nn3c(-c4cccnc4)nnc3s2)cc1	508	-7.3% (inactive)	-31.1% (inactive)	10%	-247% (inactive)	120%	0.463	-0.276	0.497	-6.06% (inactive)	-0.39 (inactive)	-8.4e-05 (inactive)	0.00633 (inactive)	–	inactive	128% (active)	49.1% (inactive)	7.63% (inactive)
